Reference: PubChem BioAssay (NCATS)
Records with an inconclusive call do not appear. Entries that show only a call come without a potency. Unmarked numbers belong to inactive results. Active and inactive are the calls of the source. Calls follow the shape of the dose curve; as a rule, active = well fitted curve in the direction sought with a large enough effect; inconclusive = small, poorly fitted or top-dose-only effect, or another doubt; inactive = no such curve, though single readings can be large; an effect the other way counts as inactive or inconclusive.

How the values were obtained:
[1] = biological target: Rap guanine nucleotide exchange factor 3 (Homo sapiens) (UniProt O95398); test: Confirmatory qHTS for agonist of cAMP-regulated guanine nucleotide exchange factor 3 (EPAC1) (AID 1645881);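 also: EPAC1 catalysed release of BODIPY-GDP from Rap1B seen as fluorescence loss; nearly all actives have a fitted effect of over 75% in size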
[2] = biological target: Rap guanine nucleotide exchange factor 4 (Homo sapiens) (UniProt Q8WZA2); test: Confirmatory qHTS for agonist of cAMP-regulated guanine nucleotide exchange factor 4 (EPAC2) (AID 1645884);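 also: nucleotide exchange releases bodipy-GDP from Rap1 and this lowers its fluorescence; nearly all actives have a fitted effect of over 65% in size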
[3] = biological target: Rap guanine nucleotide exchange factor 4 (Homo sapiens) (UniProt Q8WZA2); test: Confirmatory qHTS for antagonist of cAMP-regulated guanine nucleotide exchange factor 4 (EPAC2) (AID 1645885); also: nearly all actives have a fitted effect of over 25% in size; also: potency is read from the fitted curve at half-maximal effect

Chain of Rap guanine nucleotide exchange factor 3 (Homo sapiens) (O95398 whole entry, looked up): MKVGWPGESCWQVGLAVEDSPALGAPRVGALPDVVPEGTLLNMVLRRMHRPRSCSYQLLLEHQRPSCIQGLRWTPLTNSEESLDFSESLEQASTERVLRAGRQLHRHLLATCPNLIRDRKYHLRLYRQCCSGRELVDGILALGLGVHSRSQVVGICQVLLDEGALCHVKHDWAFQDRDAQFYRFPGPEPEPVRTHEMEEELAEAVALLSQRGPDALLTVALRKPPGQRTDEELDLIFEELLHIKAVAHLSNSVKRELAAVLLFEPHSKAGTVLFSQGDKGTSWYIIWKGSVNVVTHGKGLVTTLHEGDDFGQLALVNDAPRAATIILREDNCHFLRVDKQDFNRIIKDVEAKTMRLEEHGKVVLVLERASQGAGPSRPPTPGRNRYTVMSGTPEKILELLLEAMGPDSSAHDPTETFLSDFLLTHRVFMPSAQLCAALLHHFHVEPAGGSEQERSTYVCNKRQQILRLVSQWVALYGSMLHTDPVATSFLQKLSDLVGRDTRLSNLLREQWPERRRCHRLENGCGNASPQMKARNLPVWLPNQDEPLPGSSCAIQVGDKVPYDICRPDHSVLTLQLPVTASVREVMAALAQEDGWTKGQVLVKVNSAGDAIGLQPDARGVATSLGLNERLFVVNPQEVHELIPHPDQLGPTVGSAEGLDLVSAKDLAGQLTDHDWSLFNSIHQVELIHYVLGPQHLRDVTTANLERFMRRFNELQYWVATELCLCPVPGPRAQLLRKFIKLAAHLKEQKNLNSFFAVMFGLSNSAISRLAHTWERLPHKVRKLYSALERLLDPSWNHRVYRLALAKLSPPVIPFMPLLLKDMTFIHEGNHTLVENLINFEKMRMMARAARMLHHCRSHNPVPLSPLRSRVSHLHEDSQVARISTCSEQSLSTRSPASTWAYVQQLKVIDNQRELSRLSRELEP
Chain of Rap guanine nucleotide exchange factor 4 (Homo sapiens) (Q8WZA2 whole entry, looked up): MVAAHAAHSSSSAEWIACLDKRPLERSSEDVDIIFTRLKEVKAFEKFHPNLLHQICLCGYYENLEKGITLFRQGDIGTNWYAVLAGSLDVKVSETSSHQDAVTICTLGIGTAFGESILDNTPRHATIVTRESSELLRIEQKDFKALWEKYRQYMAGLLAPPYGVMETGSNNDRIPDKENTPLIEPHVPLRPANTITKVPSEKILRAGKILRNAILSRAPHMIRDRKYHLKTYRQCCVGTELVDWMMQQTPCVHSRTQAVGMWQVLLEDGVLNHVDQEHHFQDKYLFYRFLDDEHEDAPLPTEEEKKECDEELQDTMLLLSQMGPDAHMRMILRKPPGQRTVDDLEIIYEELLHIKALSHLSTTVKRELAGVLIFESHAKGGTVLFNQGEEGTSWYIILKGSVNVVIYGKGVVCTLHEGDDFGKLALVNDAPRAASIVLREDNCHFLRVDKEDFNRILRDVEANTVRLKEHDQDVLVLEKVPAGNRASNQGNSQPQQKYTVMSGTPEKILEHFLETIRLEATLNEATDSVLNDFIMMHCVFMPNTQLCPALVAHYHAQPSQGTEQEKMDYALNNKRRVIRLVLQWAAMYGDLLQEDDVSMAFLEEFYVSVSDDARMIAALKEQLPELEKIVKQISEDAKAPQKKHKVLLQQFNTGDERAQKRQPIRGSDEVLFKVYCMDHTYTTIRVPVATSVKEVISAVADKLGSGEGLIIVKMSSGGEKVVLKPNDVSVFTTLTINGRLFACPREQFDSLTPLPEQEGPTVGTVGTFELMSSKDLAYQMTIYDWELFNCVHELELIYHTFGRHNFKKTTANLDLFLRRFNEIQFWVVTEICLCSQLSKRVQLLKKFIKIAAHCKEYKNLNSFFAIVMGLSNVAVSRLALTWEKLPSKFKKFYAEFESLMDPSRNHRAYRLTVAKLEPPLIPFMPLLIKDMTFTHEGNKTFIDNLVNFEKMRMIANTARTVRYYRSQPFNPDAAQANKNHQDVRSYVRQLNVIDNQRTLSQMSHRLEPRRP

| SMILES | Potency [1] | Potency [2] | Potency [3] | activation [2] | outcome [3] |
| --- | --- | --- | --- | --- | --- |
| C/C(=N\Nc1ccc([N+](=O)[O-])cc1)c1ccc(O)cc1 | inactive | inactive | 26.9 µM (active) | – | – |
| CN(C)c1ccc(/C=C/c2cc[n+](C)c3ccccc23)cc1 | inactive | inactive | 49.4 µM (active) | – | – |
| COC(=O)c1c(NC(=O)COC(=O)c2ccc(NC(=O)CC#N)cc2)sc2c1CCCCC2 | inactive | inactive | inactive | – | – |
| COc1ccc(C(=O)CC2(O)C(=O)N(Cc3cccc(C(F)(F)F)c3)c3ccccc32)cc1 (stereo not given) | inactive | inactive | inactive | – | – |
| O=C(c1[nH]c(C(F)(F)F)nc1-c1ccccc1)N1CCC(C(O)(c2ccccc2)c2ccccc2)CC1 | inactive | inactive | inactive | – | – |
| O=C1CCC[C@@H]2CC(N(Cc3cc4ccccc4s3)c3ccccc3)C[C@@H]3CCN1[C@H]23 (stereo not given in full) | inactive | inactive | inactive | – | – |
| C=CCn1c(SCC(=O)Nc2cc(Cl)ccc2C(=O)O)nc2sc(C)c(C)c2c1=O | inactive | – | inactive | 10.1% [at 17.1 µM, percent relative to cAMP agonist control] | – |
| COC(=O)c1ccccc1NC(=S)NC(=O)c1ccc(C)cc1 | inactive | – | inactive | 2.96% [at 17.1 µM, percent relative to cAMP agonist control] | – |
| Cc1cccc(NC(=O)CSCC(=O)Nc2cccc(S(=O)(=O)N3CCCCCC3)c2)c1 | inactive | – | inactive | 8.94% [at 17.1 µM, percent relative to cAMP agonist control] | – |
| O=C1CCCC2=C1CC(C(=O)OCc1ccccc1)C(=O)N2Cc1ccccc1 (stereo not given) | inactive | – | inactive | 0% [at 17.1 µM, percent relative to cAMP agonist control] | – |
| CCc1nc2ccc(C(=O)Nc3ccc(OC)c(OC)c3)cn2c1N(C)CCC(C)C | inactive | – | inactive | 6.16% [at 17.1 µM, percent relative to cAMP agonist control] | – |
| COC(=O)c1ccc(CSc2nc3scc(-c4cccs4)c3c(=O)[nH]2)o1 | inactive | inactive | inactive | – | – |
| NC(=O)c1c(NC(=O)CSc2nnc(-c3ccco3)n2N)sc2c1CCCC2 | inactive | inactive | inactive | – | – |
| COC(=O)[C@]12CCCCC=C1N(Cc1ccco1)C(=O)[C@H](CC(=O)NCc1cccs1)C2 | inactive | inactive | inactive | – | – |
| COc1ccc(OCCC(=O)OCC(=O)Nc2ccc(S(=O)(=O)N3CCOCC3)cc2)cc1 | inactive | – | inactive | 0% [at 17.1 µM, percent relative to cAMP agonist control] | – |
| Cc1ccc(NCc2nc3ccccc3n2CCOc2ccccc2)cc1 | inactive | inactive | inactive | – | – |
| COc1cc(S(=O)(=O)NC2CCCCC2C)ccc1Cl (stereo not given) | inactive | inactive | inactive | – | – |
| CC(C)Oc1cc(F)ccc1-c1cc(C(=O)Nc2ccc(C(C)C)cc2)[nH]n1 | inactive | inactive | inactive | – | – |
| CC(=O)N1CCC[C@H]1C(=O)NCC1Cc2cc(-c3cccc(OC(F)(F)F)c3)ccc2O1 (stereo not given in full) | inactive | inactive | 44.1 µM (active) | – | – |
| CN(C)c1ccc(C(=O)Nc2sc(Nc3ccccc3)nc2C(N)=O)cc1 | inactive | inactive | inactive | – | – |
| CN(CC(=O)Nc1ccc(Cl)c(C(F)(F)F)c1)CC(=O)NC1CCCCC1 | inactive | inactive | inactive | – | – |
| CCc1nc2c(OCc3ccc(OC(F)F)cc3)cccn2c1N(C)C(=O)c1cccs1 | inactive | inactive | inactive | – | – |
| COC(=O)[C@H](Cc1ccccc1)NC(=O)c1ccc2ccccc2n1 | inactive | – | inactive | 3.75% [at 17.1 µM, percent relative to cAMP agonist control] | – |
| Cc1ccccc1CN1C(=O)C(C)Sc2ccc(-c3ccco3)cc21 (stereo not given) | inactive | inactive | inactive | – | – |
| Cc1cccc(CN2Cc3cccc4c3[C@H](C=CC4)CC2=O)c1 | inactive | inactive | 44.1 µM (active) | – | – |
| COc1ccc(S(=O)(=O)/N=C2/NC(=O)/C(=C\c3cc(OC)c(OC)cc3[N+](=O)[O-])S2)cc1 | inactive | – | inactive | 0% [at 17.1 µM, percent relative to cAMP agonist control] | – |
| O=C(Nc1cc(Cl)cc(Cl)c1)c1ccc(F)c(S(=O)(=O)NC2CCCC2)c1 | inactive | inactive | – | – | inactive [at 12.7 µM] |
| CSc1cccc(N2CC(C(=O)Nc3cccc(S(=O)(=O)N4CCCC4)c3)CC2=O)c1 (stereo not given) | inactive | – | inactive | 4.48% [at 17.1 µM, percent relative to cAMP agonist control] | – |
| O=C1NC[C@H](Cc2ccccc2)N(C[C@@H]2CCCN2C[C@H](Cc2ccc(O)cc2)N2C[C@H](Cc3ccc(O)cc3)N(CC3CCCCC3)C(=O)C2=O)C1=O | inactive | – | inactive | 15.7% [at 17.1 µM, percent relative to cAMP agonist control] | – |
| Cn1c(SCC(=O)c2ccc3c(c2)Cc2ccccc2-3)nnc1-c1ccccc1 | inactive | – | inactive | 0% [at 17.1 µM, percent relative to cAMP agonist control] | – |
